Screens as filed in PubChem BioAssay.
Sampled rows, rich in hits. Any-hit rate of the full collection: about 7.8%.
Lassa entry inh = blocks Lassa virus binding to or entry into cells. Potency, µM (doses to about 37.9 µM), usual class: inhibitors. actives 1.2% (n = 300,000). Lassa virus pseudotype entry inhibition, cell reporter; calls by dose curve; tested in HEK293 cells; note: nearly all actives have a fitted effect of over 50% in size
Marburg entry inh = Marburg virus entry inhibition. AID 540276. Potency, µM (top dose mostly 37.8 µM), hits mostly inhibitors. actives 1.8% (n = 300,000). Marburg virus pseudotyped entry inhibition, cell reporter; calls by dose curve; tested in HEK293 cells
HCMV antiviral = inhibitors of human cytomegalovirus. HFF cells, HCMV-luciferase reporter, 72 h; active compounds read low. actives 4.5% (n = 410,000). activity change, negative = inhibition, % at 57.5 µM; in the data active = activity change below about -60%; inconclusive = no clear call, values can overlap the other calls; inactive = above about -39%
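Two-dose cell screen: HFF monolayers treated with compounds and infected with luciferase-expressing HCMV at 1 PFU/cell, 72 h at 37C, then lysed for luciferase measurement.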
HCV inh = HCV inhibition; Potency, µM (doses to about 41.8 µM), usual class: inhibitors; Huh7.5.1 HCVcc-Cre infection, luciferase reporter, 44 h; actives 3.4% (n = 340,000); AID 651820; active = well fitted inhibition curve with a large enough effect; inconclusive = small, poorly fitted or top-dose-only effect, or another doubt; inactive = no such curve, though single readings can be large or run the other way
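Whole-lifecycle infectious HCVcc-Cre system; cells 1,000/well, compound then virus (~0.5 moi) added 4 h after plating, 44 h culture. Luciferase read 15 sec following 15 min substrate incubation, room temp.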
VACV mCherry inh = vaccinia inhibition (mCherry reporter); AID 720579; actives 0.63% (n = 310,000); Vaccinia virus mCherry reporter infection, fluorescence; Potency, µM (doses to about 36.5 µM), hits mostly inhibitors; calls by dose curve; tested in A549 cells; note: nearly all actives have a fitted effect of over 35% in size
Vaccinia Venus = vaccinia inhibition (Venus reporter) | Vaccinia virus Venus reporter expression, fluorescence | Potency, µM (top dose mostly 36.5 µM), usual class: inhibitors | actives 0.46% (n = 330,000) | AID 720580; calls by dose curve; tested in A549 cells; note: nearly all actives have a fitted effect of over 30% in size
Hits are given with their value; i = inactive; ? = inconclusive; nt = no result shown; [ ] = another dose, or the depositor's remark.

SMILES | Lassa entry inh | Marburg entry inh | HCMV antiviral | HCV inh | VACV mCherry inh | Vaccinia Venus
COc1ccc(-c2csc(NC(=O)C3CCN(C(=O)c4ccc(F)cc4)CC3)n2)cc1OC | 16µM | ? | nt | nt | i | ?
CCc1cc2c3c(c1)C1(C(=O)N3C(C)(C)C=C2C)C(C#N)=C(N)Oc2[nH]c(=O)[nH]c(=O)c21 (stereo not given) | ? | ? | -74.8 | ? | i | i
CCC[C@@H](CN1CCC[C@H]1CN1C(N)=NC[C@H]1CC(C)C)N1C[C@@H]([C@H](C)CC)N(CCCC2CCCC2)C1=N | nt | nt | i | 2.82µM | i | i
Cc1cc2oc(=O)cc(CSc3nnc(-c4cccs4)o3)c2cc1C(C)C | ? | ? | i | 10µM | i | i
Cn1c(=O)c2c(nc(CN3CCc4ccccc4C3)n2Cc2ccccc2)n(C)c1=O | i | ? | i | 13µM | i | i
CCOc1ccc(NC(=S)NNc2ccnc3cc(Cl)ccc23)cc1 | i | ? | i | 3.16µM | i | i
O=C(N/N=C/c1ccc(Cl)c([N+](=O)[O-])c1)c1cc(-c2ccc3c4c(cccc24)CC3)n[nH]1 | 6.31µM | ? | -73.7 | i | i | i
COc1cc(C2C(C#N)=C(N)OC3=C2C(=O)CC(C)(C)C3)cc2c1OCO2 (stereo not given) | ? | i | i | 10µM | i | i
O=S(=O)(c1ccc(Cl)cc1Cl)N1CCCC1c1cccnc1 (stereo not given) | i | i | i | i | i[7.34 µM] | i[7.34 µM]
COc1ccc(Nc2ncc(C(=O)N3CCN(Cc4ccccc4)CC3)c3ccccc23)cc1 | ? | ? | i | 10µM | nt | nt
CCn1c(=O)c2cc(C(=O)NCCOC)sc2c2ccccc21 | i | i | i | 10µM | i | i
CC(=O)N1CCc2cc(S(=O)(=O)Nc3cccc(C(F)(F)F)c3)ccc21 | ? | ? | ? | 13µM | ? | ?
CC(C)NC(=O)CN1C(=O)c2ccccc2S1(=O)=O | i | ? | i | i | i | i
CC(NC(=O)c1ccc2nc(CCc3ccccc3)oc2c1)c1ccccc1 (stereo not given) | i | nt | i | nt | i | i
COc1ccc(-c2noc(N3CCC(C(=O)NC(C)c4ccccc4)CC3)n2)cc1 (stereo not given) | nt | nt | -63 | ? | i | i
Nc1nc(Sc2ccc([N+](=O)[O-])c3nonc23)c2[nH]cnc2n1 | ? | ? | -85 | 2.8µM | ? | i
COc1ccc(NC(=O)COCc2cc(-c3ccc4c(c3)OCO4)on2)cc1 | i | nt | i | nt | i | i
COc1ccccc1Oc1ccc(N/C=C/C(=O)c2ccc(C)o2)cc1 | i | ? | ? | 22µM | ? | i
COC(=O)[C@H](Cc1ccccc1)N1C[C@@H](N2CCC[C@@H]2C)C[S+]1(=O)[O-] | i | nt | nt | nt | nt | nt
Cc1cc(C(=O)NCc2nc(-c3cccc(NC(=O)c4cc(C)oc4C)c3)oc2C)nc(C)n1 | nt | nt | nt | nt | i | i
N#Cc1c(/N=C/c2ccc(Br)s2)sc2c1CCC2 | i | ? | i | i | i | i
CCn1c(=O)c2cc(C(=O)N3CCN(c4cccc(Cl)c4)CC3)sc2c2ccccc21 | i | ? | i | nt | i | i
CCOc1cc(S(=O)(=O)N(CC)CC)ccc1F | i | i | i | i | nt | nt
CCc1ccc(NC(=O)CSc2nc(-c3cccc(OC)c3)nc3c2Cc2c(CO)cnc(C)c2O3)cc1 | i | nt | i | nt | i | i
N#Cc1c(NC(=O)c2ccccc2Cl)n(Cc2ccccc2)c2nc3ccccc3nc12 | ? | i | -70 | ? | i | i
SMILES | Lassa entry inh | Marburg entry inh | HCMV antiviral | HCV inh | VACV mCherry inh | Vaccinia Venus
NC(=O)CC(NC(=O)c1ccccc1)c1ccc(N2CCN(c3ccc(F)cc3)CC2)c([N+](=O)[O-])c1 (stereo not given) | nt | nt | ? | 11µM | i | ?
O=C(Nc1ccc(C(F)(F)F)cc1)N1CCN(c2ccnc3cc(Cl)ccc23)CC1 | ? | ? | -72.3 | 8.91µM | i | i
CCc1ccc(C(=O)c2cn(CC(=O)Nc3ccc4c(c3)OCO4)c3ccc(Cl)cc3c2=O)cc1 | i | i | i | nt | i | ?
COc1ccccc1Cc1c(-c2ccco2)nc2c(C)cc(Br)cn12 | nt | nt | nt | nt | i | i
CCC1C(=O)NCCN1Cc1ccc2c(c1)CN(Cc1cc(OC)c3c(c1)OCO3)CCO2 (stereo not given) | nt | nt | nt | nt | i | i
CCCCOc1ccc(Cl)cc1CSc1n[nH]c(C)n1 | i | 0.206µM | i | i | i | i
Cc1ccc(S(=O)(=O)N2C=CC(=O)CC2c2cccs2)cc1 (stereo not given) | nt | nt | i | nt | nt | nt
CNc1nc2c(c(=O)n(C)c(=O)n2C)n1Cc1ccccc1 | i | ? | -65 | ? | nt | nt
CC(C)C[C@H](NC(=O)c1nc[nH]c1C(=O)N1CCN(C(=O)OC(C)(C)C)CC1)C(=O)OC(C)(C)C | nt | nt | -96 | ? | ? | i
COc1ccc(-c2noc(N3CCC(C(=O)N(C)c4ccccc4)CC3)n2)cc1 | nt | nt | i | 11µM | i | ?
CC(C)NC(=O)CC(=O)Nc1ccc2nc3n(c(=O)c2c1)CCCCC3 | i | ? | i | nt | i | i
Cc1nc2ccc(NC(=O)c3ccc(S(=O)(=O)N(C)c4ccccc4)cc3)cc2s1 | ? | ? | -82.1 | ? | ? | ?
NC(=S)Cc1ccc(Cl)cc1Cl | i | ? | i | i | i | i
COc1cccc(NC(=O)C2CC(=O)N(c3ccc(Br)cc3)C2)c1 (stereo not given) | i | i | i | nt | i | i
CCOC(=O)C1=C(O)c2ccccc2C(=O)/C1=C\c1ccc(C)cc1 | ? | ? | nt | i | i | i
